Compound activity as filed in PubChem BioAssay.
D1 PAM: Potentiators of Human D1 Dopamine Receptor: qHTS | D(1A) dopamine receptor (Homo sapiens), P21728 | HEK293 TREx D1 cells, calcium flux, dopamine EC20 potentiation | potentiation, % at 10 µM | 0.036% of 360,000 active | AID 504651, 2011; in the data active = potentiation above about 30%; note: 0% is about no effect
Target sequence (P21728 whole entry, looked up): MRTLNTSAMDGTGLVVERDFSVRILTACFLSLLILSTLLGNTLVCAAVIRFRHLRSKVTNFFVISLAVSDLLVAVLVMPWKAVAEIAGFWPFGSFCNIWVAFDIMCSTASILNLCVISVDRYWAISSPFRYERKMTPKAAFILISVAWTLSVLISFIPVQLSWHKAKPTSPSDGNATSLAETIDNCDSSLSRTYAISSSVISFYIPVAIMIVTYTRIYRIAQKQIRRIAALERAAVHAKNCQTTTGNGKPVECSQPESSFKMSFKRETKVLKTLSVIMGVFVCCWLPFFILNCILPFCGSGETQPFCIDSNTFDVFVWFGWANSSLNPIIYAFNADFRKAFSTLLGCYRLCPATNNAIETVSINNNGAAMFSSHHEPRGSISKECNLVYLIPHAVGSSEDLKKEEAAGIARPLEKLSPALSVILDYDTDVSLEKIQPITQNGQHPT
TRHR PAM: qHTS for Small Molecule Agonists and Allosteric Enhancers of Human TRH Receptor: Primary Screen for Enhancers | 0.66% of 360,000 active | AID 493056, 2011 | enhancement, % at 2 µM | TRHR cells, fluo-8 calcium fluorescence, EC20 TRH enhancement; in the data active = enhancement above about 30%; note: 0% is about no effect
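TRHR-expressing cells loaded with fluo-8 calcium dye were read kinetically (ex 480/em 530) during compound addition, then stimulated with an EC20 of TRH (10 nM final). Enhancement of the Gq-mediated intracellular calcium response was scored.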
D1 ag: Allosteric Agonists of the Human D1 Dopamine Receptor: qHTS | AID 504660, 2011 | D(1A) dopamine receptor (Homo sapiens), P21728 | HEK293 T-REx D1 cells, calcium flux, agonist mode | 1% of 360,000 active | activation, % at 2 µM; note: 0% is about no effect
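Agonism was scored from calcium flux recorded over 180 s (1 read/s) after pintool compound addition, following a 10-cycle baseline. Cells were inducible force-coupled HEK293 TREx D1, plated overnight at 30 C and loaded with no-wash calcium dye.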
TRHR ag: qHTS for Small Molecule Agonists and Allosteric Enhancers of Human TRH Receptor: Primary Screen for Agonists; TRHR cells, calcium flux fluo-8, FDSS agonist mode; activation, % at 2 µM; 0.18% of 360,000 active; note: 0% is about no effect
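Agonist-mode FDSS calcium read (Ex 480/Em 530, 1 s cycles) in 1536-well TRHR cells with fluo-8 dye, after 10-cycle baseline and 23 nL compound addition; TRH at EC20 (10 nM final) added afterwards for the enhancer phase.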
D1 antagonist: Antagonist of Human D 1 Dopamine Receptor: qHTS | D(1A) dopamine receptor (Homo sapiens), P21728 | HEK293 TREx D1 cells, calcium flux, dopamine EC80; hits give low values | activity change, negative = inhibition, % at 10 µM | 3.2% of 360,000 active; in the data active = activity change below about -30%; note: % is set by controls: 0 for no effect and ±100 for the full control effect
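Kinetic fluorescence of a calcium dye serves as the read-out. D1-expressing Hek293 Trex cells, induced overnight at 30 C, are exposed to compound for 180 s before an EC80 dopamine addition, then read 180 s further.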
* marks the source's active call; other numbers are inactive results; . = no result given. Most compounds without a hit are left out; they make up all but 4.7% or so of the library. Cut-off read from the data, not from the text of the source, unless noted: active = activation above about 30%; inactive = the rest.

SMILES	D1 PAM	TRHR PAM	D1 ag	TRHR ag	D1 antagonist
Cc1cc2c(s1)c1cnn(Cc3cccc4cccnc34)c(=O)c1n2C	7	0	1	-1	-1
CCOc1cc(C2C(C#N)=C(N)OC3=C2C(=O)CC(C)(C)C3)cc([N+](=O)[O-])c1O (stereo not drawn)	-3	-4	4	0	10
Cc1cc(C)cc(N=Cc2[nH]c3ccc(Br)c(Cl)c3c2O)c1	-4	1	55*	36*	-4
Cc1ccc(S(=O)(=O)Nc2ccc(Cl)cc2)cc1NC(=O)c1cc2c(s1)CCCC2	2	32*	-2	0	9
Cc1ccc(CN(Cc2ccco2)C(=S)NCC(=O)NCc2cccnc2)cc1	8	3	-1	1	8
Cc1ccc(C(=O)N2CCN(c3ccc(NC(=O)c4cccnc4)cc3)CC2)cc1	-6	4	-1	1	-31*
CC1CCC/C(=N/Nc2ccc([N+](=O)[O-])cc2[N+](=O)[O-])C1 (stereo not drawn)	-1	2	7	0	-32*
COc1cccc(C(=O)Nc2ccc(N3CCN(Cc4ccccc4)CC3)cc2)c1	-7	2	3	2	-3
O=C(O)CC1(CC(=O)Nc2ccc3ccccc3c2)CCCCC1	-5	0	1	0	12
Cc1ccc(S(=O)(=O)c2nnn3c2nc(NC2CCCCC2)c2sccc23)cc1C	-6	24	15	0	-39*
Cc1ccccc1OCC(=O)OCC(=O)Nc1cc(S(=O)(=O)N2CCCCC2)ccc1Cl	-2	9	4	1	-96*
CC(=NCc1ccco1)c1c(C)[nH]n(-c2nc3ccccc3s2)c1=O	-7	-18	-1	0	-66*
CN1CCN(c2ccc(NC(=O)COc3ccccc3Cl)cc2)CC1	-20	-3	10	4	-70*
CNS(=O)(=O)c1cccc(C(=O)OC2CCOC2=O)c1 (stereo not drawn)	.	-3	7	1	-10
CNCCC(Oc1ccc(C(F)(F)F)cc1)c1ccccc1 (stereo not drawn)	.	5	62*	3	.
O=C(O)c1ccccc1NCc1ccco1	8	-3	3	0	3
CC1=C(C(=O)OCc2ccccc2)C(c2cccc3ccccc23)NC(=O)N1CCCC(=O)O (stereo not drawn)	-1	3	1	0	-39*
O=C(NCc1ccc(F)cc1)C1CCN(C(=O)c2ccc(-n3ccc4ccccc43)s2)CC1	-5	-2	3	0	-31*
CC/C(=C(\c1ccc(O)cc1)c1ccc(OCCN(C)C)cc1)c1ccccc1	-2	8	15	1	9
COc1ccc(NC(=O)CN2C(=O)COc3ccc(S(=O)(=O)N4CCCCCC4)cc32)cc1	5	-6	2	0	-11
O=C(N/N=C/C(Br)=C/c1ccccc1)C1CC1	-6	-8	2	0	-41*
CC(NC(=S)Nc1ccc(OC(F)F)c(Cl)c1)C(C)(C)C (stereo not drawn)	-14	-25	20	3	-88*
Cc1cccc(N2CCN(C(=O)c3cc4c(=O)[nH]c5ccc(C)cc5c4s3)CC2C)c1 (stereo not drawn)	0	6	0	0	10
COc1ccc(NC(=O)c2cc(CN3CCCC3)on2)cc1Cl	-5	-1	4	0	-14
COc1ccccc1/C=C/c1nc(C#N)c(NCc2ccccc2)o1	1	18	-1	-2	0
COc1cccc(CNCc2ccccn2)c1OC	-11	-8	3	1	-23
Cc1nn(Cc2cccc(C(=O)NN)c2)c(C)c1Cl	-5	1	2	0	7
CCN(CC)S(=O)(=O)c1ccc2c(c1)c(=O)c(C(=O)N1CCc3ccccc3C1)cn2C	5	-4	0	-1	-37*
